This is part of a sample that, as a whole, favours compounds with a hit. Of some 79,000 tested, about 15% had one in any assay. Unmarked numbers belong to inactive results. Active and inactive are the calls of the source. Cut-off read from the data, not from the text of the source: active = growth inhibition above about 70%; inactive = the rest.
Columns and labels:
[1] = NCI Yeast Anticancer Drug Screen. Data for the rad52 strain (AID 147);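 note: 0% = growth of vehicle-treated control cultures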; conditions: S. cerevisiae rad52 mutant growth inhibition, active compounds read high
How it was run: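 Inhibition of yeast growth, referenced to vehicle controls, was the measured output for a strain with defective DNA damage repair.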

[2] = NCI Yeast Anticancer Drug Screen. Data for the wt1 strain (AID 149);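 note: 0% = growth of vehicle-treated wt1 cultures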; conditions: S. cerevisiae wt1 strain (SPY 50644) growth inhibition, active compounds read high
How it was run: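 Using yeast strain wt1, compound-induced growth inhibition was determined against vehicle-treated cultures.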

[3] = NCI Yeast Anticancer Drug Screen. Data for the rad50EPP+ strain (AID 151);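 note: 0% = growth of vehicle-treated control cultures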; conditions: S. cerevisiae rad50 mutant strain, active compounds read high
How it was run: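 Genetically defined yeast (rad50EPP+, DNA damage repair alteration) is grown with compound, and inhibition of growth is expressed relative to vehicle-treated controls.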

[4] = NCI Yeast Anticancer Drug Screen. Data for the mgt1 strain (AID 153); conditions: S. cerevisiae mgt1 mutant growth inhibition, active compounds read high
How it was run: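 In the mgt1 strain, test compounds were added and growth inhibition was determined relative to vehicle-treated controls.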

[5] = NCI Yeast Anticancer Drug Screen. Data for the rad50 strain (AID 155);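 note: 0% = growth of vehicle-only cultures of the same strain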; conditions: S. cerevisiae rad50 strain growth inhibition, active compounds read high
How it was run: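 Relative growth inhibition (compound vs vehicle) was measured in yeast with a defined repair-gene alteration.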

[6] = NCI Yeast Anticancer Drug Screen. Data for the mec2-1 strain (AID 157); conditions: S. cerevisiae mec2-1 strain, active compounds read high
How it was run: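 Each compound was tested on mec2-1 yeast, a strain altered in DNA damage repair or cell cycle control. Growth inhibition is reported relative to vehicle.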

[7] = NCI Yeast Anticancer Drug Screen. Data for the rad14 strain (AID 159);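 note: 0% = growth of vehicle-treated control cultures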; conditions: S. cerevisiae rad14 strain growth inhibition, active compounds read high
How it was run: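 Screen for anticancer potential: a yeast strain altered in DNA damage repair is grown with compound, and reduced growth is quantified against vehicle controls.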

[8] = NCI Yeast Anticancer Drug Screen. Data for the sgs1 mgt1 strain (AID 161);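 note: 0% = growth of cultures given vehicle only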; conditions: S. cerevisiae sgs1 mgt1 strain, active compounds read high
How it was run: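 Genetically altered yeast, compound exposure, growth inhibition relative to vehicle.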

[9] = NCI Yeast Anticancer Drug Screen. Data for the CLN2oe strain (AID 163);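 note: 0% = growth of vehicle-only control cultures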; conditions: S. cerevisiae CLN2oe strain, active compounds read high
How it was run: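 First, the altered yeast strain was treated with each compound; second, its growth was measured; finally, inhibition was derived by comparison with vehicle controls.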

[10] = NCI Yeast Anticancer Drug Screen. Data for the bub3 strain (AID 167); conditions: S. cerevisiae bub3 mutant strain, active compounds read high
How it was run: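 Screening used yeast with an engineered genetic alteration affecting cell cycle control. Compound-exposed cultures were compared with vehicle cultures, and reduced growth was taken as inhibition.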

[11] = NCI Yeast Anticancer Drug Screen. Data for the wt2 strain (AID 169);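 note: 0% = growth of vehicle-treated yeast cultures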; conditions: S. cerevisiae wt2 strain growth inhibition, active compounds read high
How it was run: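 The panel's yeast strains carry defined changes in DNA repair or cell cycle genes. Each strain is grown with compound, and growth loss is scored relative to vehicle.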

[12] = NCI Yeast Anticancer Drug Screen. Data for the mlh1 strain (AID 171);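 note: 0% = growth of vehicle-treated control cultures of the same strain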; conditions: S. cerevisiae mlh1 strain growth inhibition, active compounds read high
How it was run: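 Inhibition values reflect reduced yeast growth in the presence of compound, referenced to vehicle controls, using a strain chosen for its alteration in DNA repair or cell cycle control.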

[13] = NCI Yeast Anticancer Drug Screen. Data for the sgs1 strain (AID 173);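 note: 0% = growth of vehicle-only control cultures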; conditions: S. cerevisiae sgs1 mutant, active compounds read high
How it was run: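 Vehicle-treated cultures served as reference for growth inhibition of a yeast strain altered in DNA damage repair or cell cycle control after compound exposure.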

[14] = NCI Yeast Anticancer Drug Screen. Data for the mlh1 rad18 strain (AID 175); conditions: S. cerevisiae mlh1 rad18 strain growth inhibition, active compounds read high
How it was run: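 Inhibition values reflect reduced growth of mutant yeast versus vehicle-treated controls following compound exposure; the mutations affect DNA damage repair.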

[15] = NCI Yeast Anticancer Drug Screen. Data for the rad18 strain (AID 177); conditions: S. cerevisiae rad18 mutant growth inhibition, active compounds read high
How it was run: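 Steps: expose repair-mutant yeast to compound; measure growth; express as inhibition relative to vehicle control.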

[16] = NCI Yeast Anticancer Drug Screen. Data for the cln2 rad14 strain (AID 165);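 note: 0% = growth equal to vehicle treated cultures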; conditions: S. cerevisiae cln2 rad14 strain, active compounds read high
How it was run: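 Test compounds were added to cln2 rad14 yeast cultures; inhibition of growth was then determined by comparison with vehicle treatment.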

[17] = at 5.0 µM (retest, dose inferred, filed as 0.5)
[18] = at 50.0 µM (retest, dose inferred, filed as 5.0)

BrCc1cccc2ccc3cccc(CBr)c3c12
growth inhibition ([1]; at 1.2 µM): -3%
growth inhibition ([1]; at 3.7 µM): -4%
growth inhibition ([1]; at 11.0 µM): -1%
growth inhibition ([1]; at 33.0 µM): 2%
growth inhibition ([1]; at 100.0 µM): 10%
growth inhibition ([2]; at 1.2 µM): -3%
growth inhibition ([2]; at 3.7 µM): -3%
growth inhibition ([2]; at 11.0 µM): -4%
growth inhibition ([2]; at 33.0 µM): -8%
growth inhibition ([2]; at 100.0 µM): -7%
growth inhibition ([3]; at 1.2 µM): -4%
growth inhibition ([3]; at 3.7 µM): 0%
growth inhibition ([3]; at 11.0 µM): 12%
growth inhibition ([3]; at 33.0 µM): 18%
growth inhibition ([3]; at 100.0 µM): 24%
growth inhibition ([4]; at 1.2 µM): 2%
growth inhibition ([4]; at 3.7 µM): 0%
growth inhibition ([4]; at 11.0 µM): 1%
growth inhibition ([4]; at 33.0 µM): -2%
growth inhibition ([4]; at 100.0 µM): 3%
growth inhibition ([5]; at 1.2 µM): -3%
growth inhibition ([5]; at 3.7 µM): -3%
growth inhibition [5, 17]: -1%
growth inhibition ([5]; at 11.0 µM): 0%
growth inhibition ([5]; at 33.0 µM): 1%
growth inhibition [5, 18]: 85% (active)
growth inhibition ([5]; at 50.0 µM): 66.3%
growth inhibition ([5]; at 100.0 µM): 10%
growth inhibition ([6]; at 1.2 µM): -2%
growth inhibition ([6]; at 3.7 µM): -1%
growth inhibition [6, 17]: -5%
growth inhibition ([6]; at 11.0 µM): -2%
growth inhibition ([6]; at 33.0 µM): -3%
growth inhibition [6, 18]: 97% (active)
growth inhibition ([6]; at 50.0 µM): 21.8%
growth inhibition ([6]; at 100.0 µM): -2%
growth inhibition ([7]; at 1.2 µM): -2%
growth inhibition ([7]; at 3.7 µM): -2%
growth inhibition ([7]; at 11.0 µM): -2%
growth inhibition ([7]; at 33.0 µM): -2%
growth inhibition ([7]; at 100.0 µM): 2%
growth inhibition [8, 17]: -3%
growth inhibition [8, 18]: 85% (active)
growth inhibition ([8]; at 50.0 µM): 72% (active)
growth inhibition ([9]; at 1.2 µM): -2%
growth inhibition ([9]; at 3.7 µM): 0%
growth inhibition ([9]; at 11.0 µM): -3%
growth inhibition ([9]; at 33.0 µM): -13%
growth inhibition ([9]; at 100.0 µM): -12%
growth inhibition ([10]; at 1.2 µM): -12%
growth inhibition ([10]; at 3.7 µM): -14%
growth inhibition [10, 17]: 4%
growth inhibition ([10]; at 11.0 µM): -8%
growth inhibition ([10]; at 33.0 µM): -11%
growth inhibition [10, 18]: 50%
growth inhibition ([10]; at 50.0 µM): 65%
growth inhibition ([10]; at 100.0 µM): -6%
growth inhibition ([11]; at 1.2 µM): -2%
growth inhibition ([11]; at 3.7 µM): -5%
growth inhibition ([11]; at 11.0 µM): -4%
growth inhibition ([11]; at 33.0 µM): -6%
growth inhibition ([11]; at 100.0 µM): -4%
growth inhibition ([12]; at 1.2 µM): -3%
growth inhibition ([12]; at 3.7 µM): -3%
growth inhibition ([12]; at 11.0 µM): -2%
growth inhibition ([12]; at 33.0 µM): -2%
growth inhibition ([12]; at 100.0 µM): 1%
growth inhibition ([13]; at 1.2 µM): -3%
growth inhibition ([13]; at 3.7 µM): -3%
growth inhibition ([13]; at 11.0 µM): -4%
growth inhibition ([13]; at 33.0 µM): -3%
growth inhibition ([13]; at 100.0 µM): -1%
growth inhibition [14, 17]: -1%
growth inhibition [14, 18]: 96% (active)
growth inhibition ([14]; at 50.0 µM): 73.5% (active)
growth inhibition ([15]; at 1.2 µM): -4%
growth inhibition ([15]; at 3.7 µM): 0%
growth inhibition ([15]; at 11.0 µM): -1%
growth inhibition ([15]; at 33.0 µM): 0%
growth inhibition ([15]; at 100.0 µM): 11%

CCC[CH2][Ge]([CH2]CCC)([CH2]CCC)[O]C(=O)C(OC)c1ccccc1 (stereo not given)
growth inhibition ([1]; at 1.2 µM): 0%
growth inhibition ([1]; at 3.7 µM): 6%
growth inhibition ([1]; at 11.0 µM): 25%
growth inhibition ([1]; at 33.0 µM): 66%
growth inhibition ([1]; at 100.0 µM): 98% (active)
growth inhibition ([2]; at 1.2 µM): -3%
growth inhibition ([2]; at 3.7 µM): -6%
growth inhibition ([2]; at 11.0 µM): -3%
growth inhibition ([2]; at 33.0 µM): 30%
growth inhibition ([2]; at 100.0 µM): 97% (active)
growth inhibition ([3]; at 1.2 µM): -2%
growth inhibition ([3]; at 3.7 µM): 3%
growth inhibition ([3]; at 11.0 µM): 6%
growth inhibition ([3]; at 33.0 µM): 16%
growth inhibition ([3]; at 100.0 µM): 34%
growth inhibition ([4]; at 1.2 µM): -2%
growth inhibition ([4]; at 3.7 µM): -1%
growth inhibition ([4]; at 11.0 µM): 1%
growth inhibition ([4]; at 33.0 µM): 58%
growth inhibition ([4]; at 100.0 µM): 99% (active)
growth inhibition ([5]; at 1.2 µM): 2%
growth inhibition ([5]; at 3.7 µM): 8%
growth inhibition [5, 17]: 60%
growth inhibition ([5]; at 11.0 µM): -2%
growth inhibition ([5]; at 33.0 µM): 64%
growth inhibition [5, 18]: 60%
growth inhibition ([5]; at 50.0 µM): 69.9%
growth inhibition ([5]; at 100.0 µM): 98% (active)
growth inhibition ([6]; at 1.2 µM): -1%
growth inhibition ([6]; at 3.7 µM): -1%
growth inhibition [6, 17]: 57%
growth inhibition ([6]; at 11.0 µM): 7%
growth inhibition ([6]; at 33.0 µM): 34%
growth inhibition [6, 18]: 57%
growth inhibition ([6]; at 50.0 µM): 75.5% (active)
growth inhibition ([6]; at 100.0 µM): 98% (active)
growth inhibition ([7]; at 1.2 µM): -2%
growth inhibition ([7]; at 3.7 µM): -7%
growth inhibition ([7]; at 11.0 µM): -10%
growth inhibition ([7]; at 33.0 µM): 26%
growth inhibition ([7]; at 100.0 µM): 95% (active)
growth inhibition ([9]; at 1.2 µM): -6%
growth inhibition ([9]; at 3.7 µM): 1%
growth inhibition ([9]; at 11.0 µM): 6%
growth inhibition ([9]; at 33.0 µM): 41%
growth inhibition ([9]; at 100.0 µM): 98% (active)
growth inhibition [16, 17]: 18%
growth inhibition [16, 18]: 18%
growth inhibition ([16]; at 50.0 µM): 66.5%
growth inhibition ([10]; at 1.2 µM): -6%
growth inhibition ([10]; at 3.7 µM): -4%
growth inhibition [10, 17]: 10%
growth inhibition ([10]; at 11.0 µM): 12%
growth inhibition ([10]; at 33.0 µM): 54%
growth inhibition [10, 18]: 10%
growth inhibition ([10]; at 50.0 µM): 76% (active)
growth inhibition ([10]; at 100.0 µM): 97% (active)
growth inhibition ([11]; at 1.2 µM): -3%
growth inhibition ([11]; at 3.7 µM): -4%
growth inhibition ([11]; at 11.0 µM): 0%
growth inhibition ([11]; at 33.0 µM): 48%
growth inhibition ([11]; at 100.0 µM): 98% (active)
growth inhibition ([12]; at 1.2 µM): -4%
growth inhibition ([12]; at 3.7 µM): -5%
growth inhibition ([12]; at 11.0 µM): -1%
growth inhibition ([12]; at 33.0 µM): 60%
growth inhibition ([12]; at 100.0 µM): 98% (active)
growth inhibition ([13]; at 1.2 µM): -1%
growth inhibition ([13]; at 3.7 µM): 1%
growth inhibition ([13]; at 11.0 µM): 11%
growth inhibition ([13]; at 33.0 µM): 71% (active)
growth inhibition ([13]; at 100.0 µM): 94% (active)
growth inhibition [14, 17]: 39%
growth inhibition [14, 18]: 39%
growth inhibition ([14]; at 50.0 µM): 78% (active)
growth inhibition ([15]; at 1.2 µM): 5%
growth inhibition ([15]; at 3.7 µM): 4%
growth inhibition ([15]; at 11.0 µM): 22%
growth inhibition ([15]; at 33.0 µM): 80% (active)
growth inhibition ([15]; at 100.0 µM): 98% (active)

— PubChem BioAssay (NCI)
